Values joined by “and” are separate entries in the source; they are usually repeats but may differ in a detail not shown here. Identical values can stand only once. Inconclusive results are not listed. Some structures have more than one record in an assay (separate samples or runs), and their calls can disagree. Unmarked numbers belong to inactive results. Active and inactive are the calls of the source. Calls follow the shape of the dose curve; as a rule, active = well fitted inhibition curve with a large enough effect; inconclusive = small, poorly fitted or top-dose-only effect; inactive = flat fitted curve, though single readings scatter.

One test concerns KB-3-1. As to the kind of experiment: Cytotoxic Profiling of Annotated Libraries Using Quantitative High-Throughput Screening (AID 1296008). The following applies: Five cell lines viability, CellTiter-Glo ATP luminescence, 48-72 h; max response: hits give low values. The method in brief: (§1)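 Cytotoxicity was measured as CellTiter-Glo ATP luminescence, read after 10 min at room temperature. Compound treatment of the cells lasted 48 or 72 hr at 37 degrees Celsius in a qHTS format.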
(In general: ATP-based viability assays read luminescence as a measure of living cells.)

For test [1], the system named is NIH3T3. The test is described as above. The following applies: Five cell lines viability, CellTiter-Glo ATP luminescence, 48-72 h; max response: hits give low values. The method in brief: as §1
A further test relates to MCC-13. As to the kind of experiment: qHTS assay to identify novel small-molecules to repurpose for Merkel cell carcinoma treatment (AID 1296009). The following applies: MCC and control cell lines, CellTiter-Glo viability, 72 h; series mostly up to 46 µM. The method, boiled down:
(§2)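 72 hr, 37 degree celsius; NPC 8-pt / MIPE 11-pt dose response; compound pinned in DMSO; CellTiter-Glo, 10 min RT, luminescence; normalized to no-cell and DMSO controls.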
Background: qHTS replaces the single test concentration by a dilution series.

A further test deals with MCC-26. Described as above. The following applies: MCC and control cell lines, CellTiter-Glo viability, 72 h; series mostly up to 46 µM. The method, boiled down: as §2
For the next test, the system named is MKL-1. The description is as above. The following applies: MCC and control cell lines, CellTiter-Glo viability, 72 h; series mostly up to 46 µM. The method in brief:
as §2

The next test deals with MKL-2. The description is as above. The following applies: MCC and control cell lines, CellTiter-Glo viability, 72 h; series mostly up to 46 µM. The method, boiled down: as §2
For test [2], the system named is NIH3T3. The test is described as above. The following applies: MCC and control cell lines, CellTiter-Glo viability, 72 h; at 44.8 µM (top of the series) unless noted. The method, boiled down: as §2
Another test has as its system UISO. The test is described as above. The following applies: MCC and control cell lines, CellTiter-Glo viability, 72 h; series mostly up to 46 µM. The method, boiled down:
as §2

In another test the test system is HACAT. The test is described as above. The following applies: MCC and control cell lines, CellTiter-Glo viability, 72 h; at 44.8 µM (top of the series) unless noted. The method, boiled down:
as §2

The next test concerns HEK293T. The test is described as above. The following applies: MCC and control cell lines, CellTiter-Glo viability, 72 h; at 44.8 µM (top of the series) unless noted. The method in brief: as §2
% is scaled to controls: 0 for no effect and ±100 for the full control effect; potency is read from the fitted curve at half-maximal effect.
Also: nearly all actives have a fitted effect of over 60% in size.

On to `COc1cc(OC)c(C(=O)CCCN2CCCC2)c(OC)c1`, for which the max response in the test with KB-3-1 is -2.3% and 3.48%; in the test with NIH3T3 [1], -4.19%. Further, the molecule was classed as inactive in the test on NIH3T3 [1] and with NIH3T3 [2]. Also, the Potency result in the test with MCC-13, with MCC-26, with MKL-1, with MKL-2 and in the test with UISO was “inactive” in each case.

With `CCOC(=O)c1c(C)n(C)c2ccc(O)cc12`, the max response in the test on KB-3-1 is -7.66% and 1.23%; with NIH3T3 [1] it was -5.37%. The molecule was called inactive with NIH3T3 [1], in the test with HACAT and with NIH3T3 [2]. Also, the Potency entry with MCC-13, in the test on MCC-26, with MKL-1, in the test on MKL-2 and in the test on UISO was “inactive” throughout.

`COC1=C(OC)C(=O)C(CCCCCCCCCCO)=C(C)C1=O`: the max response in the test on KB-3-1 was -4.5% and -1.13%; with NIH3T3 [1] it was 4.9%. Also, the molecule was called inactive in the test with NIH3T3 [1], in the test on HACAT and with NIH3T3 [2]. Further, the Potency entry in the test on MCC-13 and with MCC-26 was “inactive” each time. In the test with MKL-1, the Potency was 15 µM (active).

Take `CC1=C(C(=O)O)N2C(=O)[C@@H](NC(=O)[C@H](N)C3=CCC=CC3)[C@H]2SC1`: the max response with KB-3-1 was -3.32%. The molecule was called inactive in the test with KB-3-1, in the test on NIH3T3 [1], with HACAT, in the test with HEK293T and in the test with NIH3T3 [2]. Also, the Potency result in the test with MCC-13, with MCC-26, in the test with MKL-1, with MKL-2 and with UISO was “inactive” throughout.

With `CN(C)C(=O)[C@H](O)[C@H](Cc1ccccc1)NC(=O)c1cc2cc(Cl)ccc2[nH]1`, the max response in the test with KB-3-1 was -0.73%; with NIH3T3 [1], -4.58%. Moreover, the call in the test with KB-3-1, in the test with NIH3T3 [1], in the test on HACAT and in the test with NIH3T3 [2] was inactive. The Potency result with MCC-13 and in the test with MKL-2 was “inactive” in each case. Also, in the test on UISO, the Potency is 4.18 µM (active).

Consider `Cc1c(C(=O)NN2CCCCC2)nn(-c2ccc(Cl)cc2Cl)c1-c1ccc(Cl)cc1`, for which the results for the max response with KB-3-1 and in the test on NIH3T3 [1] were -25.1% and 0.216%, respectively. Besides, the call in the test on NIH3T3 [1], in the test on HACAT and in the test on NIH3T3 [2] was inactive. The Potency entry in the test on MCC-13, in the test on MCC-26, in the test with MKL-1 and in the test with MKL-2 was “inactive” throughout.

In the case of `CC(=O)NC[C@H]1CN(c2ccc(N3CCOCC3)c(F)c2)C(=O)O1`, the max response with KB-3-1 was -15.9% and -9.99% and -3.52%; in the test on NIH3T3 [1], -16% and 2.14%. The result in the test on HACAT was inactive. For the same molecule, the Potency entry with MCC-13, in the test with MCC-26, with MKL-1, with MKL-2 and in the test with UISO was “inactive” each time.

As to `Nc1cc(C(Cl)=C(Cl)Cl)c(S(N)(=O)=O)cc1S(N)(=O)=O`, the max response with KB-3-1 is -2.94% and -17.4%; with NIH3T3 [1], 4.72% and -5.94%. In addition, the call in the test with HEK293T was inactive. For the same molecule, the Potency result in the test on MCC-13, in the test on MCC-26, in the test on MKL-1, in the test on MKL-2 and in the test with UISO was “inactive” throughout.

As for `C[C@@H](c1ncncc1F)[C@](O)(Cn1cncn1)c1ccc(F)cc1F`, the max response was -4.61% in the test on KB-3-1 and -4.26% with NIH3T3 [1]. Also, the molecule was called inactive in the test on HACAT. Moreover, the Potency entry in the test with MCC-13, with MCC-26, in the test with MKL-1, in the test with MKL-2 and in the test with UISO was “inactive” throughout.

Take `Cc1c(OCC(F)(F)F)ccnc1CS(=O)c1nc2ccccc2[nH]1` (stereo not given): the max response is -13.1% and -5.17% in the test on KB-3-1; 1.81% and 4.74% in the test on NIH3T3 [1]. In the test on HACAT, the result was inactive. Further, the Potency entry with MCC-13, with MCC-26, in the test on MKL-1, with MKL-2 and in the test on UISO was “inactive” throughout.

Consider `CC(C)(S)[C@@H](N)C(=O)O`, for which the max response with KB-3-1 was 2.35% and 8.6%. The call in the test on NIH3T3 [1], in the test with HACAT and with NIH3T3 [2] was inactive. For the same molecule, the Potency entry with MCC-13, in the test with MCC-26, in the test on MKL-1, with MKL-2 and in the test on UISO was “inactive” each time.

Regarding `C[C@H](Cc1ccc(O)c(O)c1)[C@@H](C)Cc1ccc(O)c(O)c1`, the max response in the test on KB-3-1 is -9.31% and -6.61%; in the test with NIH3T3 [1], -21.7%. Also, the result with HACAT was inactive. Further, the Potency result in the test on MCC-13 and in the test with MCC-26 was “inactive” in each case. The Potency in the test with MKL-1 is 11.8 µM (active); with MKL-2, 18.7 µM (active).

`Cc1nc(Nc2ncc(C(=O)Nc3c(C)cccc3Cl)s2)cc(N2CCN(CCO)CC2)n1`: the max response in the test with KB-3-1 is -28.1%; in the test on NIH3T3 [1], -106%. The Potency in the test on NIH3T3 [1] was 59.6 nM (active) and 73.1 nM (active); with MCC-13 it was 0.168 µM (active). Besides, the Potency entry in the test with MKL-1 and in the test with MKL-2 was “inactive” in each case.

For the molecule `CC1(C)NC(=O)N(c2ccc([N+](=O)[O-])c(C(F)(F)F)c2)C1=O`, the max response in the test with KB-3-1 is 2.37% and -24.9%; in the test with NIH3T3 [1], -6.23% and -0.388%. For the same molecule, the outcome in the test with HACAT was inactive. Besides, the Potency result in the test on MCC-13, with MCC-26, in the test on MKL-1, with MKL-2 and in the test with UISO was “inactive” in each case.

Consider `NC(=NCc1ccccc1)NC(=O)c1nc(Cl)c(N)nc1N`, for which the figures for the max response in the test on KB-3-1 and with NIH3T3 [1] were -6.74% and 3.69%, respectively. The outcome with HACAT is “inactive; activator”. Besides, the Potency result with MCC-13, with MCC-26, in the test on MKL-1 and in the test on UISO was “inactive” in each case.

As to `NC(=O)Cc1cccc(C(=O)c2ccccc2)c1N`, the max response with KB-3-1 is -8.75%; with NIH3T3 [1], 1.53% and -19%. The molecule was called inactive with HACAT. Also, the Potency entry with MCC-13, in the test with MCC-26, in the test with MKL-1, in the test on MKL-2 and in the test with UISO was “inactive” throughout.

For `C=CCc1cc(OC)c(O)c(C(=O)NCCO)c1`, the max response with KB-3-1 is 8.32% and 9.16%; with NIH3T3 [1] it was -1.28% and -4.54%. Further, in the test on HACAT, the call was inactive. In addition, the Potency entry in the test with MCC-13, in the test with MCC-26, in the test with MKL-1, with MKL-2 and in the test with UISO was “inactive” throughout.

For the molecule `O=C1NC(=O)C(c2ccccc2[N+](=O)[O-])=C1Nc1ccc(O)c(Cl)c1`, the molecule was called inactive in the test on KB-3-1, in the test with NIH3T3 [1], in the test with HEK293T and in the test on NIH3T3 [2]. Also, the Potency entry with MCC-13, with MCC-26, in the test on MKL-1, in the test with MKL-2 and in the test on UISO was “inactive” in each case.

(Values after PubChem BioAssay (NCATS).)
